Several values for one entry are separate records, joined by “and”; a condition that tells them apart may be missing. Identical values can stand only once. The campaign covered roughly 5,500 compounds. About 2,000 (36%) were called active. Another 18% or so got no clear call; they are omitted. Rule as the data show it: active = normalized growth mostly below about 0.91 (no sharp cut-off); inconclusive = no clear call, values can overlap the other calls; inactive = mostly above about 0.92. Some of the results follow.
Assay: chemical genetic growth profiling, strain panel (AID 1159580);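 also: tested at 20 µM; growth read once vehicle control cultures reached saturation at 30 °C; 1 = growth at the plate median or of vehicle wells; lower values mean less growth of the strain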
Conditions: S. cerevisiae deletion strains, growth OD

Measured: normalized growth

CN1CC(=O)N=C1N
inactive: locus YAL013W, strain DEP1, active compounds read low 1.01 | locus YAL021C, strain ccr4, active compounds read low 1.01 | locus YAL026C, strain drs2, active compounds read low 1.03 | locus YAL030W, strain snc1, active compounds read low 1.02 | locus YBL061C, strain skt5, active compounds read low 1.03 | locus YBR009C, strain hhf1, active compounds read low 1.05 | locus YBR021W, strain FUR4, active compounds read low 1 | locus YBR023C, strain chs3, active compounds read low 1.03 | locus YBR171W, strain sec66, active compounds read low 1.03 | locus YBR229C, strain ROT2, active compounds read low 1 | locus YBR231C, strain swc5, active compounds read low 1.03 | locus YBR279W, strain paf1, active compounds read low 1.03 | locus YCL011C, strain gbp2, active compounds read low 1.03 | locus YCL016C, strain dcc1, active compounds read low 1.02 | locus YCL029C, strain bik1, active compounds read low 0.986 | locus YCL061C, strain MRC1, active compounds read low 1.01 | locus YCL069W, strain vba3, active compounds read low 1.02 | locus YCR088W, strain abp1, active compounds read low 1.01 | locus YDL005C, strain med2, active compounds read low 1.02 | locus YDL035C, strain GPR1, active compounds read low 1.01 | locus YDL040C, strain nat1, active compounds read low 1.01 | locus YDL074C, strain BRE1, active compounds read low 1.03 | locus YDL101C, strain DUN1, active compounds read low 1.02 | locus YDL134C, strain PPH21, active compounds read low 1 | locus YDL185W, strain tfp1, active compounds read low 0.992 | locus YDL192W, strain arf1, active compounds read low 1 | locus YDR001C, strain nth1, active compounds read low 1.01 | locus YDR069C, strain doa4, active compounds read low 1.04 | locus YDR101C, strain arx1, active compounds read low 0.991 | locus YDR137W, strain rgp1, active compounds read low 1.1 | locus YDR159W, strain sac3, active compounds read low 1.05 | locus YDR162C, strain NBP2, active compounds read low 1.02 | locus YDR195W, strain ref2 0.969 | locus YDR297W, strain sur2, active compounds read low 1.02 | locus YDR318W, strain mcm21, active compounds read low 0.997 | locus YDR334W, strain swr1, active compounds read low 1.02 | locus YDR335W, strain msn5, active compounds read low 1.03 | locus YDR388W, active compounds read low 0.997 | locus YDR392W, strain spt3, active compounds read low 1.02 | locus YDR502C, strain sam2, active compounds read low 0.995 | locus YEL003W, strain gim4, active compounds read low 1.04 | locus YEL037C, strain rad23, active compounds read low 1.01 | locus YEL061C, strain CIN8 (second series), active compounds read low 1.02 | locus YEL061C, strain CIN8, active compounds read low 1.01 | locus YER015W, strain faa2, active compounds read low 1.02 | locus YER016W, strain bim1, active compounds read low 1.02 | locus YER110C, active compounds read low 0.992 | locus YER111C, strain swi4, active compounds read low 1.04 | locus YER155C, strain BEM2 (second series), active compounds read low 1.06 | locus YER155C, strain BEM2, active compounds read low 1.01 | locus YER167W, strain BCK2, active compounds read low 1.01 | locus YFR010W, strain ubp6, active compounds read low 1.03 | locus YGL078C, strain dbp3, active compounds read low 0.995 | locus YGL086W, strain mad1, active compounds read low 0.998 | locus YGL167C, strain pmr1, active compounds read low 1.03 | locus YGL173C, strain kem1, active compounds read low 1.03 | locus YGL227W, strain vid30, active compounds read low 1.02 | locus YGL240W, strain doc1, active compounds read low 1.05 | locus YGL248W, strain PDE1, active compounds read low 1.01 | locus YGL253W, strain hxk2, active compounds read low 1.02 | locus YGR078C, strain PAC10, active compounds read low 1.01 | locus YGR135W, strain pre9, active compounds read low 1 | locus YGR229C, strain SMI1, active compounds read low 1.02 | locus YGR252W, strain gcn5, active compounds read low 0.965 | locus YHR013C, strain ard1, active compounds read low 1.06 | locus YHR027C, strain rpn1, active compounds read low 1.02 | locus YHR030C, strain SLT2, active compounds read low 1.01 and 0.962 | locus YHR079C, strain IRE1 (second series), active compounds read low 0.994 | locus YHR079C, strain IRE1, active compounds read low 0.966 | locus YHR094C, strain hxt1, active compounds read low 0.994 | locus YHR129C, strain ARP1, active compounds read low 1.01 | locus YHR142W, strain chs7, active compounds read low 0.996 | locus YHR200W, strain rpn10, active compounds read low 0.997 | locus YIL066C, strain RNR3, active compounds read low 1.02 | locus YIL073C, strain SPO22, active compounds read low 1.03 | locus YIL125W, strain kgd1, active compounds read low 0.988 | locus YIR030C, strain dcg1, active compounds read low 0.998 | locus YJL092W, strain hpr5, active compounds read low 1.01 | locus YJL095W, strain BCK1 (second series), active compounds read low 1.03 | locus YJL095W, strain BCK1, active compounds read low 1.03 and 0.956 | locus YJL115W, strain asf1, active compounds read low 1.02 | locus YJL129C, strain trk1, active compounds read low 1.04 | locus YJL134W, strain LCB3, active compounds read low 1.01 | locus YJL154C, strain vps35, active compounds read low 1.02 | locus YJL164C, strain tpk1, active compounds read low 1.05 | locus YJL166W, strain qcr8, active compounds read low 1.03 | locus YJL168C, strain set2, active compounds read low 1 | locus YJL187C, strain SWE1 (second series), active compounds read low 1.02 | locus YJL187C, strain SWE1, active compounds read low 1.03

Reference: PubChem BioAssay AID1159580 (chemical genetic matrix, 2015)
